Screening data (PubChem BioAssay)
TSHR antagonist – human thyrotropin receptor antagonism. AID 504810. 330,000 tested, 0.2% active. activity change, negative = inhibition, % at 11.5 µM. TSHR-expressing cells, TSH-stimulated cAMP HTRF, 2 h; active compounds read low;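 active = activity change below a set negative limit, meaning inhibition stronger than a set level, cut at about -70% in these data; inconclusive = activity change between two set negative limits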
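Competitive HTRF cAMP read-out (cryptate anti-cAMP antibody, cAMP-d2; 30 min, room temperature) in freshly harvested TSHR cells. Compounds added before TSH at EC80 (4nM final), followed by 2 hours' incubation at 37 deg C.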
RORg inh – blocks mouse ROR gamma transcriptional activity. P51450. Drosophila S2 Gal4-RORgamma UAS-luciferase reporter, 20 h. Potency, µM (highest dose often 53.6 µM), inactives show top-dose activity change, negative = inhibition, most hits filed as inhibitors. 310,000 tested, 5.4% active. AID 2551; also: potency is read from the fitted curve at half-maximal effect; nearly all actives have a fitted effect of over 60% in size
Target sequence (P51450 whole entry, looked up, the tested form may be a part): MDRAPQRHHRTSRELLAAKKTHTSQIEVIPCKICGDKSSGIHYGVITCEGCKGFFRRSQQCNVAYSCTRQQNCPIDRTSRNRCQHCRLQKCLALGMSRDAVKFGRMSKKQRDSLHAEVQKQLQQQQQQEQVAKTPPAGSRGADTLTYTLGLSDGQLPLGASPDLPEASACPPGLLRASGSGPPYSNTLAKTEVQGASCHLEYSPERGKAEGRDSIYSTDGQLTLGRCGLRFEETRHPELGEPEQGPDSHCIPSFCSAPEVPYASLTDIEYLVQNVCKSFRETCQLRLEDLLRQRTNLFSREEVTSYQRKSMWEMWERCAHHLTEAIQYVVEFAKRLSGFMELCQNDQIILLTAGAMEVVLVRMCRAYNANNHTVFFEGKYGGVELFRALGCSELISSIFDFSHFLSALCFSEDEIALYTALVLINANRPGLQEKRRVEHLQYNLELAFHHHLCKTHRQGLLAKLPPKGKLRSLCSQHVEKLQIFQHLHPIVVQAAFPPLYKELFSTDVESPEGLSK
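In this cell-based reporter format, copper sulfate (700 uM final) drives Gal4–ROR gamma fusion expression from a metallothionein promoter in Drosophila Schneider cells; compounds preincubated 1 hr, reporter read after 20 hr at ambient temperature.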
Gal4-VP16 FLuc – counter-screen for ROR gamma inhibitors: Gal4-VP16 reporter | Potency, µM (series often up to 53.6 µM), for inactives: at the highest dose activity, negative = inhibition, hits mostly inhibitors | AID 2546 | Drosophila S2 Gal4-VP16 UAS-luciferase, luminescence, 20 h | 310,000 tested, 3.5% active;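 also: Gal4-VP16 expression switched on by copper sulfate through the metallothionein promoter; potency is read from the fitted curve at half-maximal effect; nearly all actives have a fitted effect of over 50% in size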
ELG1 repair inh – blocks ELG1-dependent DNA repair in HEK293T cells; HEK293T ELG1-luciferase reporter, luminescence, 16 h; DNA damage induced by 5-fluorouridine; Potency, µM (titrated, usually from 46.1 µM), for the others: at the top dose activity change, negative = inhibition, actives largely listed as inhibitors; 330,000 tested, 2.3% active; also: potency is read from the fitted curve at half-maximal effect; nearly all actives have a fitted effect of over 55% in size
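DMSO vehicle served as the neutral condition. Each well held 2,000 cells given 5-fluorouridine plus compound; after 16 hr at 37 °C/5% CO2, ONE-Glo was added and luciferase measured 30 min later.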
B2AR arrestin – agonists driving beta-arrestin recruitment to human beta2-adrenergic receptor | P07550 | 330,000 tested, 0.02% active | Potency, µM (highest dose often 46.1 µM), without a hit: at the top dose activation, most hits filed as activators | beta-arrestin recruitment to beta2AR, cell-based reporter;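 also: potency is read from the fitted curve at half-maximal effect; 0% = DMSO controls and full agonism = EC100 isoproterenol or metaproterenol; nearly all actives have a fitted effect of over 65% in size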
* marks the source's active call; other numbers are inactive results; ? = inconclusive; . = no result given; [ ] = dose if it differs, or a comment. Hits are enriched below; roughly 7.5% of the tested compounds scored in any of these assays. Unless noted, calls follow the shape of the dose curve; as a rule, active = well fitted curve in the direction sought with a large enough effect; inconclusive = small, poorly fitted or top-dose-only effect, or another doubt; inactive = no such curve, though single readings can be large; an effect the other way counts as inactive or inconclusive. Unless noted, % is scaled to controls: 0 for no effect and ±100 for the full control effect.

SMILES	TSHR antagonist	RORg inh	Gal4-VP16 FLuc	ELG1 repair inh	B2AR arrestin
C(=N\Nc1nc(N2CCCCCC2)nc(N2CCCCCC2)n1)/c1ccccc1	-7	8.9µM*	?	2%	0%
C=CCN(c1ccccc1)S(=O)(=O)c1cccc(C(=O)Nc2cccc(C)n2)c1	-13	.	.	-25%	0%
CCc1ccc2nc(SCC(=O)N3CC(=O)Nc4ccccc43)c(C#N)cc2c1	-15	9%	1%	?	7%
O=C(Nc1ccc(N2CCN(C(=O)c3cccs3)CC2)cc1)c1cccc(F)c1	-1	?	5%	15µM*	0%
COc1ccc(/C=C/C(=O)c2c(C)cc(C)[nH]c2=O)c2ccccc12	2	?	14µM*	?	0%
CCCCSc1nnc(-c2ccccc2)c2ccccc12	-19	70%	13µM*	4%	0%
COc1cc(NC(=O)CN2C(=O)NC(CC(C)C)C2=O)cc(OC)c1OC (centres undefined)	11	.	.	14%	-1%
Cc1nn(C)c(C(=O)NNC(=S)Nc2ccc(F)cc2)c1[N+](=O)[O-]	6	7.9µM*	?	7%	0%
Cc1cccc(C)c1NC(=O)COC(=O)c1cccc2c1C(=O)c1ccccc1C2=O	-6	-36%	-8%	12µM*	0%
CCOc1cc(C(=O)OCC(=O)Nc2ccc(F)cc2Cl)ccc1OCC(=O)N1CCOCC1	2	.	.	-26%	-3%
NS(=O)(=O)c1ccc(CNC(=O)C(c2ccccc2)c2ccccc2)cc1	-1	6%	2%	-5%	0%
COC(=O)[C@@H]1CC[C@H](C)[C@@H](c2ccc(C)cc2)N1C(=O)c1ccc(/C=N\OC[C@@H](O)[C@H]2O[C@H]3OC(C)(C)O[C@H]3[C@@H]2O)cc1	.	2%[10 µM]	-2%[10 µM]	.	.
O=c1[nH]c2ccc(NC(=S)Nc3ccccc3)cc2[nH]1	-8	-14%	3%	3%	0%
COc1ccc2c(c1)c1ncn(Cc3ccco3)c(=O)c1n2C	42	24%	?	16µM*	0%
O=C1[O][Bi][O]c2ccccc21	.	-16%[10 µM]	3%	.	.
Cc1cc(C)n2nc3nc(N4CCCC4)nc(-c4ccccc4)c3c2n1	-2	11%	-1%	10µM*	0%
O=C(NC(=S)Nc1ccccc1C(=O)O)c1ccc2ccccc2c1	-8	2%	1%	-26%	-1%
Cc1ccc(C(=O)NC(=S)Nc2cc(C(F)(F)F)ccc2Cl)cc1	-1	10µM*	-17%	10%	0%
COc1cc2c(cc1OC)C(C(C(=O)N(CCc1ccc(OC)c(OC)c1OC)CCc1ccc(OC)c(OC)c1OC)c1ccccc1)=NCC2 (centres undefined)	.	-15%	2%	.	.
Fc1cccc2sc(Nc3nnc(-c4ccccc4)o3)nc12	-11	1.8µM*	2.5µM*	?	-1%
Cc1cccc(N(CC(=O)NC2CCCC2)C(=O)c2cc3cc4cccc(C)c4nc3s2)c1C	2	-25%	-9%	18µM*	0%
Cc1nnc(NC(=O)c2ccc(S(=O)(=O)N3CC(C)OC(C)C3)cc2)o1 (centres undefined)	11	4.5µM*	4µM*	5%	-1%
O=C(Cc1ccccc1)NC(=S)Nc1cccc(C(F)(F)F)c1	-1	7.1µM*	13µM*	13%	0%
COC(=O)c1ccccc1S(=O)(=O)N1CCC(C(=O)NC2CCCCC2C)CC1 (centres undefined)	-1	.	.	0%	-1%
O=S1(=O)CCOCCCN1Cc1ccccc1F	6	4%	4%	16%	1%
SMILES	TSHR antagonist	RORg inh	Gal4-VP16 FLuc	ELG1 repair inh	B2AR arrestin
O=C(CN1C(=O)/C(=C\c2ccc(F)cc2)Oc2ccccc21)N1CCN(c2ccccn2)CC1	10	0%	-11%	18%	-1%
C/C(=N\NC(=O)c1ccccc1)c1ccccc1F	1	-32%	-19%	?	-1%
COC(=O)N1C(=O)[C@@](c2ccc(OC)cc2)(C(C)C)N1C(=O)OC	24	-40%	-3%	?	?
COc1cc(/C=C/C(=O)OCC(=O)N2CCN(S(=O)(=O)c3ccc(C)cc3C)CC2)ccc1O	1	2%[10 µM]	-7%	21µM*	0%
Cc1nc2ccccc2n1CC(=O)NCCN1CCOCC1	8	-9%	3%	21%	0%
Cc1cccc(N(C(=O)c2csnn2)C(C(=O)NCc2ccccc2)c2cccs2)c1 (centres undefined)	27	-20%	-12%	-5%	0%
CN(c1ccc(C(=O)N2CCN(Cc3ccccc3)CC2)cc1)S(=O)(=O)c1ccccc1	-7	36%	-2%	?	0%
Cc1csc(NC(=O)c2ccccc2)n1	-5	-81%	-14%	?	0%
O=c1c(-c2ccccc2)nc2cnc(N3CCNCC3)nc2n1Cc1ccc(F)cc1	.	-13%	-22%	.	.
COc1ccc(OC2C=CC(c3ccccc3)OC2CO)c(C(C)=O)c1 (centres undefined)	.	15%[10 µM]	-5%[10 µM]	.	.
CCN1CCN(c2oc(-c3ccccc3)nc2S(=O)(=O)c2ccc(C)cc2)CC1	-1	.	.	-2%	0%
COc1cc(OC)cc(-c2nc3ccccc3c(=O)n2OC(=O)c2ccc(C)c(C)c2)c1	-3	?	?	10µM*	-1%
COc1cccc(-n2c(SCC(=O)NCCC3=CCCCC3)nc3n[nH]c(C)c3c2=N)c1	-16	-39%	-2%	16µM*	6%
COc1cc(/C=C/C(C)=O)cc(OC)c1OC	-2	-4%	30%	15%	0%
NNC(=O)c1ccc2nc(-c3ccc(Br)cc3)cn2c1	-15	11µM*	?	?	0%
COc1ccc(O)c(/C=N/NC(=O)CCC(=O)Nc2cccc(C)c2)c1	-8	13µM*	?	?	1%
CCC(=O)N1CCc2cc(S(=O)(=O)CCC(=O)NCc3cccc(OC)c3)ccc21	-6	-16%	4%	-6%	0%
Cc1ccc(CN2CCc3c(OCc4ccc(F)cc4)cccc3C2=O)cc1	-40	?	?	5.8µM*	-1%
Cc1ccc(CNC(=O)c2ccc3nc4[nH]c5ccccc5c4nc3c2)cc1	-6	?	7.1µM*	-16%	0%
CC1CCN(C(=O)c2[nH]cnc2C(=O)Nc2nccs2)CC1	-1	.	.	15%	0%
CCc1cc(=O)oc2c(C)c(OCC(=O)N3CCCc4ccccc43)ccc12	-12	11µM*	?	?	0%
CN(CC(=O)Nc1cccc(F)c1)C(=O)CCCn1c(=O)oc2ccccc21	15	.	.	11%	0%
N#Cc1cccc(NC(=O)N2CCC3(CC2)CCN(C(=O)c2ccco2)CC3)c1	.	32%	0%	.	.
